Data as given in PubChem BioAssay (Tox21).
Inconclusive results are not listed. Calls of active or inactive are those of the source. Calls come from the whole dose curve; as a rule, active = well fitted curve in the direction sought with a large enough effect in the repeat runs; inconclusive = weak or mixed curves; inactive = no such curve, though single readings can be large; an effect the other way counts as inactive or inconclusive.

What follows are compounds tested against Voltage-gated inwardly rectifying potassium channel KCNH2 (Homo sapiens) (UniProt Q12809) (assay: Human Ether-a-go-go-Related Gene (hERG) channel small molecule antagonists: fluorescence cell-based qHTS assay (AID 1671200;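 for activity change, negative = inhibition: hERG-expressing U2OS cells given a thallium stimulus after FluxOR II dye loading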)). Conditions: hERG-U2OS cells, FluxOR thallium flux fluorescence; series mostly up to 76.8 µM; activity change, negative = inhibition: at the top concentration.
Procedure, shortened: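 In this thallium-flux screen, overnight-cultured U2OS cells bearing the channel are dye-loaded in darkness for an hour, rested 10 min at room temperature, and then monitored kinetically at 480/540 nm for two minutes post-stimulus.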
% is set by controls: 0 for no effect and ±100 for the full control effect; potency is the fitted concentration of half-maximal effect.
Note: nearly all actives have a fitted effect of over 50% in size.

Voltage-gated inwardly rectifying potassium channel KCNH2 (Homo sapiens), sequence (Q12809 whole entry, looked up): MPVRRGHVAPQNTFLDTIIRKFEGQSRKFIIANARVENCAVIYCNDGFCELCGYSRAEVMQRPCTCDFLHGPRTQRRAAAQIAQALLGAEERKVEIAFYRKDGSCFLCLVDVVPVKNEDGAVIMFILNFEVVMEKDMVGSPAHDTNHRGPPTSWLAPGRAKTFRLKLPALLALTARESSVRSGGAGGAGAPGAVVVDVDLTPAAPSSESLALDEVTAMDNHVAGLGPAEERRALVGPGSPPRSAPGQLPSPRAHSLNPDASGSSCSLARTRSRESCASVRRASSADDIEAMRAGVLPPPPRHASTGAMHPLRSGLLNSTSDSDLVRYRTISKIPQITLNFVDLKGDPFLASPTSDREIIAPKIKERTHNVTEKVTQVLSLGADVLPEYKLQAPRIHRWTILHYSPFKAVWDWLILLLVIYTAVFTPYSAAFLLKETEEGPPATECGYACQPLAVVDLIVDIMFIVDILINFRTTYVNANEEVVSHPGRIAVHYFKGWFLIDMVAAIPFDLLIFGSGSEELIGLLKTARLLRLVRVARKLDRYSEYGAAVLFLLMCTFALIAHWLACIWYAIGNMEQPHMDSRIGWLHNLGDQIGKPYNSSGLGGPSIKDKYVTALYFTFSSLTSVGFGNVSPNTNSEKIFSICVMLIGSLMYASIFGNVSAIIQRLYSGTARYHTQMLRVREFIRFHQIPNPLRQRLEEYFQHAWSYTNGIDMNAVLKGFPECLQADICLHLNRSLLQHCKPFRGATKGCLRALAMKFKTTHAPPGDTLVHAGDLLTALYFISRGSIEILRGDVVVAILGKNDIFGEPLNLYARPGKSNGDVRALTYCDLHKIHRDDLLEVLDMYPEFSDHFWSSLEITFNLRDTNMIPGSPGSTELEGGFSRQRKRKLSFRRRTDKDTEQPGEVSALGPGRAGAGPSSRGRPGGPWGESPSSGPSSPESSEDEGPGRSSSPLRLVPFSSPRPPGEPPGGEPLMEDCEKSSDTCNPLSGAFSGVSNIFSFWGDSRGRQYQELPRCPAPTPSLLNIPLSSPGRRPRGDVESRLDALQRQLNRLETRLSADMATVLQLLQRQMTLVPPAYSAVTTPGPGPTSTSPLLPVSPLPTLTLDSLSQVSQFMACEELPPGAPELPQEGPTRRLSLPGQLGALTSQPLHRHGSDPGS

SMILES | activity change, negative = inhibition | Potency
ClC(Cl)Cl | 2.34% (inactive) | 
CCOC(=O)C(Br)c1ccccc1 (stereo not drawn) | 7.82% (inactive) | 
CC(CNC1CCCCC1)OC(=O)c1ccccc1 (stereo not drawn) | 0.476% [at 35.3 µM] (inactive) | 
Cc1c[nH]c(=S)[nH]c1=O | 6.84% (inactive) | 
C[C@@H](N)C(=O)O | 0.159% [at 35.3 µM] (inactive) | 
CC1(O)CSC(C)(O)CS1 (stereo not drawn) | 0.203% (inactive) | 
CCN(CC)C(=O)N(CC)CC | 2.33% (inactive) | 
CCCNC(C)C(=O)Nc1c(C)csc1C(=O)OC (stereo not drawn) | -0.856% [at 35.3 µM] (inactive) | 
O=C1CCCCCCCCCCC(=O)OCCO1 | -5.99% (inactive) | 
CCCOc1ccc2c(c1)CC[C@@H]1[C@@H]2CC[C@]2(C)C(OC)CC[C@@H]12 (stereo partly drawn) | -2.08% [at 35.3 µM] (inactive) | 
OCCN(CCO)c1ccccc1 | -0.106% (inactive) | 
NC(Cc1ccc(F)cc1)C(=O)O (stereo not drawn) | 3.14% [at 6.97 µM] (inactive) | 
CC(Oc1c(Cl)cccc1Cl)C1=NCCN1 (stereo not drawn) | -0.168% [at 35.3 µM] (inactive) | 
CC(C)NCC(O)COc1ccc(CCOCC2CC2)cc1 (stereo not drawn) | 2.17% [at 35.3 µM] (inactive) | 
c1ccc(CN(CC2=NCCN2)c2ccccc2)cc1 |  | 19 µM (active)
C=CCCCCCCCCO | -1.3% (inactive) | 
CC(C)Nc1nc(N)nc(Cl)n1 | 0.609% (inactive) | 
CCCCCCCCc1ccc(S(=O)(=O)O)cc1 | -6.46% (inactive) | 
CC(C)C[C@H](NC(=O)OCC1c2ccccc2-c2ccccc21)C(=O)O | 0.594% (inactive) | 
CC(C)O | 6.16% (inactive) | 
CCCNC(C)(C)COC(=O)c1ccccc1 | 1.2% [at 35.3 µM] (inactive) | 

What follows are compounds tested against Cytochrome P450 3A4 (Homo sapiens) (UniProt P08684) (assay: Cytochrome P450 Family 3 Subfamily A Member 4 (CYP3A4) small molecule antagonists: luciferase reporter qHTS assay (AID 1671201)). Conditions: P450-Glo CYP3A4 enzyme, luciferin luminescence, 1 h; series mostly up to 115 µM; activity change, negative = inhibition: at the top concentration.
Procedure, shortened: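 CYP3A4 activity was followed with a P450-Glo proluciferin substrate. Test compounds in DMSO were preincubated 10 min; NADPH regeneration then ran 1 h, and light output was read 20 min after detection reagent.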

Cytochrome P450 3A4 (Homo sapiens), sequence (P08684 whole entry, looked up): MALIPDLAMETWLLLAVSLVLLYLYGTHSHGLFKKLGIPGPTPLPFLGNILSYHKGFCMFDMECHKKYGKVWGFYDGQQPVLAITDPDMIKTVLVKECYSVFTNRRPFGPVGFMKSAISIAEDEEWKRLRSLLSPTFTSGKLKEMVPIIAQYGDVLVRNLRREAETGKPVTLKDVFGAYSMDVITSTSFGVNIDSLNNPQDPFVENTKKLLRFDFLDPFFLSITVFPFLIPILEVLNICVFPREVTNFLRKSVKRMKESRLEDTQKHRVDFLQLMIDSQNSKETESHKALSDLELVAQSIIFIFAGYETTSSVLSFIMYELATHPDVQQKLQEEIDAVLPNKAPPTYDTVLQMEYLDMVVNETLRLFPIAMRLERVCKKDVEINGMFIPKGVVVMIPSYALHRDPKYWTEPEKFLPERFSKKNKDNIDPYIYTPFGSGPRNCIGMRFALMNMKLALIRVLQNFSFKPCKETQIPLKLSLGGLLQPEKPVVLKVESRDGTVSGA

SMILES | activity change, negative = inhibition | Potency
C=CCc1cc(OC)c(O)c(C(=O)NCCO)c1 | 11.2% [at 52.9 µM] (inactive) | 
CCCCCCCCCCCCCCCCOP(=O)([O-])OCC[N+](C)(C)C | 1.13% [at 52.9 µM] (inactive) | 
CCCS(=O)c1ccc2nc(NC(=O)OC)[nH]c2c1 (stereo not drawn) | -12.8% [at 52.9 µM] (inactive) | 
CCCCC1CCC(=O)O1 (stereo not drawn) | 8.9% (inactive) | 
CN(C)Cc1ccccc1 | -2.29% (inactive) | 
O=C(CCCl)NCc1ccccc1 | 0.365% [at 52.9 µM] (inactive) | 
CC/C=C\CCOC(=O)CCCCC | 2.79% (inactive) | 
CC(=O)OC(C)OC(C)=O | -11.1% (inactive) | 
C=CC1CO1 (stereo not drawn) | 6.4% (inactive) | 
CCOC(=O)C(Br)c1ccccc1 (stereo not drawn) | 4.7% (inactive) | 
Cc1c[nH]c(=S)[nH]c1=O | -21.3% (inactive) | 
C[C@@H](N)C(=O)O | 7.61% [at 52.9 µM] (inactive) | 
CCN(CC)C(=O)N(CC)CC | 11.6% (inactive) | 
CCCNC(C)C(=O)Nc1c(C)csc1C(=O)OC (stereo not drawn) | -13.9% [at 52.9 µM] (inactive) | 
O=C1CCCCCCCCCCC(=O)OCCO1 |  | 31.7 µM (active)
CCCOc1ccc2c(c1)CC[C@@H]1[C@@H]2CC[C@]2(C)C(OC)CC[C@@H]12 (stereo partly drawn) | 32.9% [at 52.9 µM] (inactive) | 
OCCN(CCO)c1ccccc1 | -9.7% (inactive) | 
c1ccc(CN(CC2=NCCN2)c2ccccc2)cc1 | -11.9% [at 52.9 µM] (inactive) | 
C=CCCCCCCCCO | -24.9% (inactive) | 
CC(C)Nc1nc(N)nc(Cl)n1 | 0.68% (inactive) | 
CCCCCCCCc1ccc(S(=O)(=O)O)cc1 | 75.5% (inactive) | 
CC(C)O | 14.3% (inactive) | 
